Experimental data: PubChem BioAssay (NCATS)
Where “and” joins values, the source holds several entries; their conditions need not be identical. Identical values can stand only once. Results filed as inconclusive are left out. Entries that show only a call come without a potency. Values without a mark were called inactive. Calls of active or inactive are those of the source. Calls follow the shape of the dose curve; as a rule, active = well fitted curve in the direction sought with a large enough effect; inconclusive = small, poorly fitted or top-dose-only effect, or another doubt; inactive = no such curve, though single readings can be large; an effect the other way counts as inactive or inconclusive.

Legend:
[1] = biological target: Cellular tumor antigen p53 (Homo sapiens) (UniProt P04637); test: Primary qHTS for small molecule compounds that upregulate eGFP-tagged delta133p53alpha (in N-terminal) cells. (AID 2060322); conditions: NCI-H358 eGFP-delta133p53alpha fluorescence, 24 h; activation: active compounds read high; also: nearly all actives have a fitted effect of over 75% in size; also: potency is read from the fitted curve at half-maximal effect; as to activation: series mostly up to about 56 µM
How it was run: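 NCI-H358 cells pre-induced 24 h with 10 ng/ml doxycycline to express N-terminal eGFP-delta133p53alpha, then dosed 24 h at 37C without doxycycline; fixed, Hoechst-stained, GFP intensity by laser scanning cytometry, normalized to DMSO (0%) and 57.5 uM 5-azacytidine (100%).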

[2] = biological target: Aldehyde dehydrogenase, mitochondrial (Homo sapiens) (UniProt P05091); test: qHTS for Inhibitors of the Aldehyde Dehydrogenase Family (ALDH2) Primary screen (AID 2061308); also: nearly all actives have a fitted effect of over 55% in size
[3] = biological target: Retinaldehyde dehydrogenase 3 (Homo sapiens) (UniProt P47895); test: qHTS for Inhibitors of the Aldehyde Dehydrogenase Family (ALDH1A3) Validation screen (AID 2061312); also: nearly all actives have a fitted effect of over 45% in size
[4] = biological target: Retinaldehyde dehydrogenase 3 (Homo sapiens) (UniProt P47895); test: qHTS for Inhibitors of the Aldehyde Dehydrogenase Family (ALDH1A3) Primary screen (AID 2061315)
[5] = BET inhibitor-based combinations targeting novel dependencies in MECOM-rearranged (r) AML: SET-2 cell line (AID 2202231); conditions: SET-2 AML cells viability, CellTiter-Glo luminescence, 48 h; viability: active compounds read low, concentration not given here; also: nearly all actives have a fitted effect of over 35% in size; also: potency is read from the fitted curve at half-maximal effect
How it was run: (§1)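 AML cell lines seeded at 500 cells/well, treated with 11-point dose curves for 48 h. Viability by CellTiter-Glo luminescence, normalised to DMSO and empty wells; activity expressed as AUC and per-cell-line Z-transformed AUC.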

[6] = BET inhibitor-based combinations targeting novel dependencies in MECOM-rearranged (r) AML: OCI-AML3 cell line (AID 2202232); conditions: Potency: OCI-AML3 viability; also: nearly all actives have a fitted effect of over 35% in size; also: potency is read from the fitted curve at half-maximal effect
How it was run: as §1

[7] = BET inhibitor-based combinations targeting novel dependencies in MECOM-rearranged (r) AML: UCSD-AML1 cell line (AID 2202235); also: nearly all actives have a fitted effect of over 40% in size; also: potency is read from the fitted curve at half-maximal effect
How it was run: (§2)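 Cells at 500/well were exposed for 48 hr to MIPE v5.0 drugs as 11-point dose curves. Viability was read by CellTiter-Glo luminescence and normalized to DMSO and empty-well controls. Activity was expressed as AUC and per-cell-line Z-AUC.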

[8] = BET inhibitor-based combinations targeting novel dependencies in MECOM-rearranged (r) AML: AML-191 cell line (AID 2202236; also: nearly all actives have a fitted effect of over 35% in size; also: potency is read from the fitted curve at half-maximal effect)
How it was run: as §1

[9] = BET inhibitor-based combinations targeting novel dependencies in MECOM-rearranged (r) AML: AML-194 cell line (AID 2202237; also: nearly all actives have a fitted effect of over 40% in size; also: potency is read from the fitted curve at half-maximal effect)
How it was run: as §1

[10] = BET inhibitor-based combinations targeting novel dependencies in MECOM-rearranged (r) AML: MV-4-11 cell line (AID 2202233); also: nearly all actives have a fitted effect of over 45% in size; also: potency is read from the fitted curve at half-maximal effect
How it was run: as §2

[11] = BET inhibitor-based combinations targeting novel dependencies in MECOM-rearranged (r) AML: HNT-34 cell line (AID 2202234); also: nearly all actives have a fitted effect of over 35% in size
How it was run: as §2

Chain of Cellular tumor antigen p53 (Homo sapiens) (P04637 whole entry, looked up): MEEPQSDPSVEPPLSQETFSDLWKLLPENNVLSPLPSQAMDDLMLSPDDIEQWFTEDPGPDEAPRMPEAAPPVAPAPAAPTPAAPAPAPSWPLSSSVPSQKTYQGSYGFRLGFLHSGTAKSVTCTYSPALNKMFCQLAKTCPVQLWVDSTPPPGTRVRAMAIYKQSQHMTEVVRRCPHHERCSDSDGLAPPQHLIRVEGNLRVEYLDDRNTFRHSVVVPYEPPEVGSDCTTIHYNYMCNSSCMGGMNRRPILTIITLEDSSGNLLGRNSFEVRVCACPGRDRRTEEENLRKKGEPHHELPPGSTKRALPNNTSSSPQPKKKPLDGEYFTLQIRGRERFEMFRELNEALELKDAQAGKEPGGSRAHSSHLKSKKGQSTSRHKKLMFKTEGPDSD

SMILES	Potency [1]	Potency [2]	Potency [3]	Potency [4]	Potency [5]	Potency [6]	Potency [7]	Potency [8]	Potency [9]	Potency [10]	activation [1]	viability [5]	Potency [11]
Cc1cc(OCc2nnc(SC3CCCC3)n2-c2cccnc2)ccc1-c1ccc(S(C)(=O)=O)cc1	6.75 µM (active)	inactive	inactive	inactive	6.61 µM (active)	3.72 µM (active)	5.9 µM (active)	8.33 µM (active)	7.42 µM (active)				
CN1CCN(Cc2ccc(NC(=O)Nc3ccc(Oc4cc(NC(=O)C5CC5)ncn4)cc3)cc2C(F)(F)F)CC1	0.968 µM (active)	inactive	inactive	inactive	0.742 µM (active)	0.372 µM (active)	0.372 µM (active)	0.59 µM (active)	0.833 µM (active)	0.0037 µM (active)			
Cc1nnc(C(C)C)n1C1CC2CCC(C1)N2CC[C@H](NC(=O)C1CCC(F)(F)CC1)c1ccccc1 (stereo partly specified)		inactive	inactive	inactive		inactive	inactive	inactive	inactive		-6.68%	113%	inactive
C[C@]12CC[C@H](O)CC1=CCC1C2CC[C@]2(C)C(n3cnc4ccccc43)=CCC12 (stereo partly specified)		inactive	inactive	inactive		inactive	inactive	18.6 µM (active)	inactive		20.1% and 28.6%	118%	inactive
Cc1ccc2nc(NC(=O)CSc3nc4c(c(=O)n3-c3ccccc3)SCC4)sc2c1		inactive	inactive	inactive			inactive	inactive	inactive	inactive	24.2% and -14.8%	114%	inactive
CN1CCC(COc2cnc(-c3cccc(Cn4nc(-c5cccc(C#N)c5)ccc4=O)c3)nc2)CC1		inactive	inactive	inactive			inactive	inactive		5.9 µM (active)	-3.12% and 9.55%	115%	inactive
O=C(C(c1ccccc1)c1ccccc1)N1CCN(CC(O)COc2cccc3ncccc23)CC1 (stereo unspecified)		inactive	inactive	inactive	20.9 µM (active)	11.8 µM (active)		18.6 µM (active)		18.6 µM (active)	4.77%		
COCCOc1ccc(N2CCN(CCn3ncc4c3nc(N)n3nc(-c5ccco5)nc43)CC2)cc1		inactive	inactive	inactive		inactive	inactive	inactive	inactive		6.21%	113%	inactive
CCCCNc1ncc(-c2ccc(CN3CCOCC3)cn2)c(NC2CCC(O)CC2)n1 (stereo unspecified)		inactive	inactive	inactive		1.15 µM (active)	8.11 µM (active)			0.144 µM (active)	-4.77%	114%	
Cn1cc(-c2ccc(F)c(C(F)(F)F)c2)nc1C1CCN(c2ncnc3[nH]ncc23)CC1		inactive	inactive	inactive		0.742 µM (active)	inactive	20.9 µM (active)	inactive		10%	96.6%	
Cc1cccc(-c2nn3c(c2-c2ccnc4ccc(C(N)=O)cc24)CCC3)n1		inactive	inactive	inactive		inactive		inactive	inactive		-7.16%	108%	inactive
CC(C)(C)NC(=O)Nc1cccc(Nc2ncc(F)c(NC(C)(C)CO)n2)c1		inactive	inactive	inactive	16.6 µM (active)	3.72 µM (active)	3.72 µM (active)		5.9 µM (active)	2.63 µM (active)	-4.76% and -4.3%		
C[C@H](NC(=O)Cc1cc(F)cc(F)c1)C(=O)N[C@@H]1C(=O)N(C)c2ccccc2-c2ccccc21		inactive	inactive	inactive			inactive	inactive		inactive	27.1% and -2.39%	121%	inactive
COc1cccc(Nc2c(C(N)=O)cnc3c(C)cc(S(=O)(=O)c4cccc(C(=O)N(C)C)c4)cc23)c1		inactive	inactive	inactive		16.6 µM (active)	inactive	5.9 µM (active)	inactive	3.32 µM (active)	11.1% and -9.07%	120%	
CC(C)(N)C(=O)N[C@H](COCc1ccccc1)C(=O)N1CCC2(CC1)CN(S(C)(=O)=O)c1ccccc12		inactive	inactive	inactive		11.8 µM (active)		20.9 µM (active)		10.5 µM (active)	18.6% and 11%	104%	
CCOc1cc2c(c(F)c1OCC)C(=N)N(CC(=O)c1cc(N3CCOCC3)c(OC)c(C(C)(C)C)c1)C2		inactive	inactive	inactive	16.6 µM (active)	16.6 µM (active)			10.5 µM (active)	8.33 µM (active)	-9.71%		
